{"source": "PubChem BioAssay", "note": "Activity calls are given as the source filed them. Unless noted, no rule for the calls is given here."}
{"assay": "Pseudomonas biofilm growth suppression – PAO1 strain, BacTiter-Glo luminescence, LB-PBS, primary screen (AID 1144)", "details": "P. aeruginosa PAO1 biofilm, 12 h, higher = more signal"}
{"smiles": "O=C1[C@@H]2[C@@H](CC(COc3ccccc3)=C([C@H](O)CCc3ccccc3)[C@@H]2CO)C(=O)N1Cc1ccccc1", "z-score": "-0.423 (inactive)"}
{"smiles": "COCCOC(=O)N1C(=O)[C@@]2(c3cc(C#CCC(C(=O)OC)C(=O)OC)ccc31)[C@H](C(N)=O)[C@H]1C(=O)O[C@H](c3ccccc3)[C@H](c3ccccc3)N1[C@@H]2c1ccc(O)cc1", "z-score": "-1.01 (inactive)"}
{"smiles": "CN(C)CCCNC(=O)[C@@]1(C)c2ccccc2C(=O)N(Cc2ccc(OC(F)(F)F)cc2)[C@H]1c1ccc(CO)cc1", "z-score": "-1.04 (inactive)"}
{"smiles": "CCCC=C(CCC)[C@@H](NC(=O)OCC(C)C)c1ccc(C(=O)OC)cc1", "z-score": "0.3 (inactive)"}
{"smiles": "COc1ccc(CCNC(=O)[C@@H]2c3ccccc3C(=O)N(Cc3ccccc3OC)[C@H]2c2ccc(CO)cc2)cc1", "z-score": "-0.0742 (inactive)"}
{"smiles": "CCCC#C[Si](O[C@H](CC)c1cn(Cc2ccccc2)nn1)(C(C)C)C(C)C", "z-score": "0.171 (inactive)"}
{"smiles": "[N-]=[N+]=NCc1ccccc1[C@@H]1OC(c2ccc(OCCCO)cc2)=N[C@]1(Cc1ccccc1N=[N+]=[N-])C(=O)O", "z-score": "-1.09 (inactive)"}
{"smiles": "CN(C)CCCNC(=O)[C@@H]1c2ccccc2C(=O)N(Cc2ccccc2C(F)(F)F)[C@H]1c1ccc(CO)cc1", "z-score": "0.405 (inactive)"}
{"smiles": "C=CCNC(=O)[C@H]1[C@@H]2C(=O)O[C@@H](c3ccccc3)[C@@H](c3ccccc3)N2[C@@H](c2ccc(OCCO)cc2)[C@]12C(=O)Nc1ccccc12", "z-score": "-0.9 (inactive)"}
{"smiles": "O=C1O[C@@H](c2ccccc2)[C@@H](c2ccccc2)N2[C@@H](c3ccccc3OCCO)[C@]3(C(=O)Nc4ccc(C#CCCO)cc43)[C@@H](C(=O)NC[C@H](O)c3ccccc3)[C@H]12", "z-score": "0.191 (inactive)"}
{"smiles": "C[C@]1(C(=O)O)c2ccccc2C(=O)N(Cc2cc(F)cc(C(F)(F)F)c2)[C@H]1c1ccc(CO)cc1", "z-score": "-2.17 (inactive)"}
{"assay": "basal CRE-LacZ reporter activity in PC12 – cell-based, unstimulated, primary screen (AID 1145)", "details": "no forskolin, luminescence, 4.5 h, higher = more signal, called active from +8 up or from −8 down"}
{"smiles": "[N-]=[N+]=Nc1ccccc1C[C@@]1(C(=O)NCC(O)CO)N=C(c2ccc(OCCCO)cc2)O[C@@H]1c1ccccc1", "note": "(stereo partly specified)", "z-score": "-0.16 (inactive)"}
{"smiles": "C=C(CCCC)/C(=C/C[C@H](OC(=O)c1ccncc1)c1cccc(OCCO)c1)c1cnc2ccccc2c1", "z-score": "2.6 (inactive)"}
{"smiles": "COCCOC(=O)N1C(=O)[C@@]2(c3cc(C#Cc4ccc(OC)cc4)ccc31)[C@H](c1ccc(OCCO)cc1)N1[C@H](c3ccccc3)[C@H](c3ccccc3)OC(=O)[C@H]1[C@@H]2C(=O)NC[C@H](O)c1ccccc1", "z-score": "-0.463 (inactive)"}
{"smiles": "CCOC(=O)C1=CC[C@@H](c2ccc(OC)cc2)N(S(=O)(=O)c2ccc(C)cc2)[C@H]1c1ccc(C)cc1", "z-score": "-0.415 (inactive)"}
{"smiles": "COCCOC(=O)N1C(=O)[C@@]2(c3cc(C#CCCO)ccc31)[C@H](c1ccc(OCCO)cc1)N1[C@H](c3ccccc3)[C@H](c3ccccc3)OC(=O)[C@H]1[C@@H]2C(=O)N1CCCCCCC1", "z-score": "-0.459 (inactive)"}
{"smiles": "COC(=O)[C@@]1(Cc2ccc(F)cc2)[C@H]2c3cc(C(=O)N4CCCC4)n(Cc4cc(F)cc5c4OCOC5)c3C[C@H]2CN1C(=O)c1ccccc1", "z-score": "-0.372 (inactive)"}
{"smiles": "C=C(CCCC)/C(=C/C[C@H](OC(=O)c1ccncc1)c1ccc(OCCO)cc1)c1cnc2ccccc2c1", "z-score": "10.9 (active)"}
{"smiles": "C=CCOC(=O)[C@@H]1[C@H]2C(=O)O[C@H](c3ccccc3)[C@H](c3ccccc3)N2[C@H](c2ccc(OCCOC(=O)[C@H]3C[C@H]4C(=O)N5CCC[C@H]5C(=O)N4[C@H]3c3cccc(OCCO)c3)cc2)[C@@]12C(=O)Nc1ccc(I)cc12", "z-score": "0.545 (inactive)"}
{"smiles": "COc1ccc([Si](C)(C)[C@H]2[C@H](CC(=O)N3Cc4ccccc4C[C@H]3CO)O[C@@]3(C(=O)N(C)c4c(Br)cc(C)cc43)[C@@H]2C)cc1", "z-score": "7.68 (inactive)"}
{"smiles": "CCCC[C@H]1OB(O)C[C@H]2C1=C(COc1ccccc1)C[C@H]1C(=O)C=CC(=O)[C@H]12", "z-score": "6.38 (inactive)"}
{"smiles": "COCCOC(=O)N1C(=O)[C@@]2(c3cc(C#CCC(C(=O)OC)C(=O)OC)ccc31)[C@H](C(=O)Nc1nc3ccccc3s1)[C@H]1C(=O)O[C@H](c3ccccc3)[C@H](c3ccccc3)N1[C@@H]2c1ccc(O)cc1", "z-score": "-1.14 (inactive)"}
{"smiles": "COC(=O)[C@@]1(Cc2ccc(OC)cc2)[C@H]2c3cc(C(=O)N4CCCC4)n(Cc4ccc(Cl)c(C(F)(F)F)c4)c3C[C@H]2CN1C(=O)c1ccccc1", "z-score": "0.0143 (inactive)"}
{"smiles": "Cc1ccc(F)cc1S(=O)(=O)N[C@H]1CCN(Cc2ccc(OC(C)C)cc2)C1", "z-score": "1.4 (inactive)"}
{"smiles": "COCCOC(=O)N1C(=O)[C@@]2(c3cc(C#CCNC(N)=O)ccc31)[C@H](C(=O)Nc1nc3ccccc3s1)[C@H]1C(=O)O[C@H](c3ccccc3)[C@H](c3ccccc3)N1[C@@H]2c1ccccc1OCCO", "z-score": "-0.465 (inactive)"}
{"smiles": "CCCCC(O)C1C=CC2C(=O)N(c3ccccc3)C(=O)C2N1Nc1ccc([N+](=O)[O-])cc1", "note": "(stereo unspecified)", "z-score": "-0.219 (inactive)"}
{"smiles": "CCCN1C(=O)[C@@]2(c3ccc([N+](=O)[O-])cc3)CC(=O)N(CC34CC5CC(CC(C5)C3)C4)[C@@H]2c2ccc(CO)cc21", "z-score": "0.272 (inactive)"}
{"smiles": "O=C1C=C(c2ccccc2)C(=O)C2=C1CC([C@H]1Oc3ccccc3S(=O)(=O)N3CCC[C@@H]13)=CC2", "z-score": "4.67 (inactive)"}
{"smiles": "O=C1[C@H]2C=C(I)[C@H](C[C@@H]2OCCCCCCO)[C@@]12CO2", "z-score": "1.21 (inactive)"}
{"smiles": "N#Cc1ccc(-c2cccc(=O)o2)cc1", "z-score": "-0.163 (inactive)"}
{"smiles": "N#Cc1ccc(NN2C(C(O)C3CC=CCC3)C=CC3C(=O)N(c4ccccc4)C(=O)C32)cc1", "note": "(stereo unspecified)", "z-score": "0.629 (inactive)"}
{"smiles": "COC(=O)C(CC#Cc1ccc2c(c1)[C@]1(C(=O)N2)[C@H](c2ccc(OCCO)cc2)N2[C@H](c3ccccc3)[C@H](c3ccccc3)OC(=O)[C@H]2[C@@H]1C(=O)N1CCCCCCC1)C(=O)OC", "z-score": "0.622 (inactive)"}
{"smiles": "COCCOC(=O)N1C(=O)[C@@]2(c3ccccc31)[C@H](c1ccc(O)cc1)N1[C@H](c3ccccc3)[C@H](c3ccccc3)OC(=O)[C@H]1[C@@H]2C(=O)N1CCCCCCC1", "z-score": "0.0816 (inactive)"}
{"smiles": "COc1ccc(C(O)C2C=CC3C(=O)N(c4ccccc4)C(=O)C3N2Nc2ccc([N+](=O)[O-])cc2)c2ccccc12", "note": "(stereo unspecified)", "z-score": "-0.228 (inactive)"}
{"smiles": "O=C1c2ccccc2[C@@]2(Cc3ccccc3N(Cc3ccccc3)C2=O)[C@H](c2ccc(CO)cc2)N1Cc1ccccc1Cl", "z-score": "-0.322 (inactive)"}
{"smiles": "O=C1[C@@H]2[C@@H](CC(COc3ccccc3)=C([C@H](O)CCc3ccccc3)[C@@H]2CO)C(=O)N1Cc1ccccc1", "z-score": "4.74 (inactive)"}
{"smiles": "COCCOC(=O)N1C(=O)[C@@]2(c3cc(C#CCC(C(=O)OC)C(=O)OC)ccc31)[C@H](C(N)=O)[C@H]1C(=O)O[C@H](c3ccccc3)[C@H](c3ccccc3)N1[C@@H]2c1ccc(O)cc1", "z-score": "-0.168 (inactive)"}
{"smiles": "CN(C)CCCNC(=O)[C@@]1(C)c2ccccc2C(=O)N(Cc2ccc(OC(F)(F)F)cc2)[C@H]1c1ccc(CO)cc1", "z-score": "1.06 (inactive)"}
{"smiles": "CCCC=C(CCC)[C@@H](NC(=O)OCC(C)C)c1ccc(C(=O)OC)cc1", "z-score": "-1.72 (inactive)"}
{"smiles": "COc1ccc(CCNC(=O)[C@@H]2c3ccccc3C(=O)N(Cc3ccccc3OC)[C@H]2c2ccc(CO)cc2)cc1", "z-score": "0.531 (inactive)"}
{"smiles": "CCCC#C[Si](O[C@H](CC)c1cn(Cc2ccccc2)nn1)(C(C)C)C(C)C", "z-score": "-0.374 (inactive)"}
{"smiles": "[N-]=[N+]=NCc1ccccc1[C@@H]1OC(c2ccc(OCCCO)cc2)=N[C@]1(Cc1ccccc1N=[N+]=[N-])C(=O)O", "z-score": "0.526 (inactive)"}
{"smiles": "CN(C)CCCNC(=O)[C@@H]1c2ccccc2C(=O)N(Cc2ccccc2C(F)(F)F)[C@H]1c1ccc(CO)cc1", "z-score": "-0.206 (inactive)"}
{"smiles": "C=CCNC(=O)[C@H]1[C@@H]2C(=O)O[C@@H](c3ccccc3)[C@@H](c3ccccc3)N2[C@@H](c2ccc(OCCO)cc2)[C@]12C(=O)Nc1ccccc12", "z-score": "0.389 (inactive)"}
{"smiles": "O=C1O[C@@H](c2ccccc2)[C@@H](c2ccccc2)N2[C@@H](c3ccccc3OCCO)[C@]3(C(=O)Nc4ccc(C#CCCO)cc43)[C@@H](C(=O)NC[C@H](O)c3ccccc3)[C@H]12", "z-score": "-0.402 (inactive)"}
{"smiles": "C[C@]1(C(=O)O)c2ccccc2C(=O)N(Cc2cc(F)cc(C(F)(F)F)c2)[C@H]1c1ccc(CO)cc1", "z-score": "-0.502 (inactive)"}
